Assay [1] in a line: optical density shifts of acrAB sulA E. coli – strain DRC41, OD650, 48 h, E. coli filamentation inducer project, primary screen (AID 1152).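 Note: E. coli MC1000 strain DRC41 lacking acrAB efflux pump and sulA.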 Particulars: higher = more signal, called active from +8 up or from −8 down.
Assay [2] is described as follows: probe aLefty1 binding on compound microarray – biochemical, small-molecule microarray, 635/667 nm fluorescence, primary screen (AID 1153).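 Note: score merges spot fluorescence with signal-to-noise ratio from the scanned slide images.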 Particulars: higher = more signal.
A short description of assay [3]: plasmodial surface anion channel blockers, osmotic lysis – cell-based, P. falciparum Indochina, OD700, 1 h, primary screen (AID 1154). Conditions: P. falciparum Indochina infected RBC osmotic lysis, higher = more signal, called active from +8 up or from −8 down.
A short description of assay [4]: plasmodial surface anion channel blockers, osmotic lysis – cell-based, P. falciparum Indochina, OD700, 2 h, primary screen (AID 1155).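 Note: lysis reports solute entry through the parasite surface anion channel PSAC.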 Particulars: P. falciparum Indochina infected erythrocytes, higher = more signal, called active from +8 up or from −8 down.
The nature of assay [5]: changes in parasitized red cell lysis, either direction – P. falciparum Indochina, OD700, 3 h, PSAC antagonist project, primary screen (AID 1156). Conditions: P. falciparum-infected erythrocytes, osmotic lysis, higher = more signal, called active from +8 up or from −8 down.
The nature of assay [6]: plasmodial surface anion channel blockers, osmotic lysis – cell-based, P. falciparum Indochina, OD700, 18 h, primary screen (AID 1157). Particulars: P. falciparum Indochina infected erythrocytes, osmotic lysis OD700, 18 h; higher = more signal, called active from +8 up or from −8 down.
The nature of assay [7]: S6 kinase pathway phospho-S6 level changes – cell-based, A549, cytoblot, luminescence, serum-stimulated, primary screen (AID 1158).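 Note: serum-stimulated A549 lung adenocarcinoma cells; signal is phosphorylated S6 detected by cytoblot immunostaining with HRP secondary.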 Particulars: 5 h, higher = more signal.
Assay [8] addresses NADPH oxidase 2 (Homo sapiens) (UniProt P04839). The assay can be described thus: compounds shifting NOX2 Amplex Red fluorescence – cell-based, HEK293-NOX2, PMA-stimulated, NOX inhibitor project, primary screen (AID 1159). Note: test concentration not given here. Particulars: 45 min, higher = more signal, called active from +8 up or from −8 down.
Assay [9] has as its target NADPH oxidase 4 (Homo sapiens) (UniProt Q9NPH5). The assay can be described thus: compounds shifting NOX4 Amplex Red fluorescence – cell-based, HEK293-NOX4, tetracycline-induced, NOX inhibitor project, primary screen (AID 1160). Conditions: HEK293-NOX4, Amplex Red H2O2 fluorescence, 45 min; higher = more signal, called active from +8 up or from −8 down.
Assay [10] has as its target NADPH oxidase 5 (Homo sapiens) (UniProt Q96PH1). Put plainly: compounds shifting NOX5 Amplex Red fluorescence – cell-based, HEK293-NOX5, NOX inhibitor project, primary screen (AID 1161). Particulars: HEK293-NOX5, ionomycin, 45 min, higher = more signal.
Assay [11] in a line: compound effects on lung adenocarcinoma cell viability – A549, calcein-AM fluorescence, 48 h, basal, profiling panel (AID 1162). Note: test concentration not given here. Conditions: higher = more signal.
Assay [12] can be described thus: compound effects on differentiated 3T3-L1 adipocyte viability – cell-based, 3T3-L1 adipocytes, calcein-AM fluorescence, 48 h, basal, profiling panel (AID 1163). Note: test concentration not given here. Particulars: 3T3-L1 adipocytes viability, higher = more signal.
Assay [13] in a line: compound effects on hepatocellular carcinoma cell viability – HepG2, calcein-AM fluorescence, 48 h, basal, profiling panel (AID 1164). Note: test concentration not given here. Conditions: higher = more signal.
Assay [14] can be described thus: compound effects on multiple myeloma cell viability – MM1S, calcein-AM fluorescence, 48 h, basal, profiling panel (AID 1165). Note: test concentration not given here. Conditions: higher = more signal.
Assay [15] can be described thus: calcein-AM signal in unstimulated myeloma cells – cell-based, calcein-AM fluorescence, 48 h, PK04 Diversity Set, profiling panel (AID 1166).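 Note: cells grown under basal conditions without added stimulus; test concentration not given here.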 Conditions: RPMI8226 myeloma viability, higher = more signal.
Assay [16] can be described thus: JC-1 mitochondrial signal, unstimulated HepG2 cells – cell-based, JC-1 fluorescence, 24 h, 100 nL compound, profiling panel (AID 1167). Note: test concentration not given here. Conditions: HepG2 mitochondrial potential, higher = more signal.
Assay [17] is described as follows: JC-1 mitochondrial signal, unstimulated adipocytes – cell-based, JC-1 fluorescence, 3T3-L1 adipocytes, 24 h, 100 nL compound, profiling panel (AID 1168). Note: test concentration not given here. Conditions: JC-1 mitochondrial fluorescence, higher = more signal, called active from +8 up or from −8 down.
Assay [18] can be described thus: JC-1 mitochondrial signal, unstimulated myeloma cells – cell-based, JC-1 fluorescence, RPMI8226, 24 h, 100 nL compound, profiling panel (AID 1169). Note: test concentration not given here. Particulars: JC-1 mitochondrial potential fluorescence, higher = more signal.
Assay [19] is described as follows: JC-1 mitochondrial signal, unstimulated MM1S myeloma – cell-based, JC-1 fluorescence, 24 h, 100 nL compound, profiling panel (AID 1170). Note: test concentration not given here. Conditions: MM1S mitochondrial potential, higher = more signal.
The nature of assay [20]: resazurin metabolic signal in A549 cells – cell-based, resazurin fluorescence, 24 h, PK04 Diversity Set, profiling panel (AID 1171). Note: test concentration not given here. Conditions: A549 viability, higher = more signal, called active from +8 up or from −8 down.

Calls of active or inactive are those of the source.

NADPH oxidase 4 (Homo sapiens), sequence (Q9NPH5 whole entry, looked up): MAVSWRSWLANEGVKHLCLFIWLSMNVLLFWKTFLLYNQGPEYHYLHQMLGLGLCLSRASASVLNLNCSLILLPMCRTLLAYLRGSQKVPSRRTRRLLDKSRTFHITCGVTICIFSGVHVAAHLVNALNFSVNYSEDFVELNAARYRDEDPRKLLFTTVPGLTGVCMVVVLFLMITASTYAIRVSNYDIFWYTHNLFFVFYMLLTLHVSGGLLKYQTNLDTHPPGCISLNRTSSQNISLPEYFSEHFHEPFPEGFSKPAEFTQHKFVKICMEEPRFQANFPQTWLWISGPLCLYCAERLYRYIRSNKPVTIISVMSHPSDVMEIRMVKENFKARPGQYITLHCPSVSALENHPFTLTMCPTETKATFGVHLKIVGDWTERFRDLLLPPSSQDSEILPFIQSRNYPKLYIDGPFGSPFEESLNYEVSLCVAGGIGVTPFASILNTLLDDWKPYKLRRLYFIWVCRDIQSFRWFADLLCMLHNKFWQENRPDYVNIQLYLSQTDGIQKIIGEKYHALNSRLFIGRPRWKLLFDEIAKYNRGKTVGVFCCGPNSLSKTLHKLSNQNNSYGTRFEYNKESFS
NADPH oxidase 2 (Homo sapiens), sequence (P04839 whole entry, looked up): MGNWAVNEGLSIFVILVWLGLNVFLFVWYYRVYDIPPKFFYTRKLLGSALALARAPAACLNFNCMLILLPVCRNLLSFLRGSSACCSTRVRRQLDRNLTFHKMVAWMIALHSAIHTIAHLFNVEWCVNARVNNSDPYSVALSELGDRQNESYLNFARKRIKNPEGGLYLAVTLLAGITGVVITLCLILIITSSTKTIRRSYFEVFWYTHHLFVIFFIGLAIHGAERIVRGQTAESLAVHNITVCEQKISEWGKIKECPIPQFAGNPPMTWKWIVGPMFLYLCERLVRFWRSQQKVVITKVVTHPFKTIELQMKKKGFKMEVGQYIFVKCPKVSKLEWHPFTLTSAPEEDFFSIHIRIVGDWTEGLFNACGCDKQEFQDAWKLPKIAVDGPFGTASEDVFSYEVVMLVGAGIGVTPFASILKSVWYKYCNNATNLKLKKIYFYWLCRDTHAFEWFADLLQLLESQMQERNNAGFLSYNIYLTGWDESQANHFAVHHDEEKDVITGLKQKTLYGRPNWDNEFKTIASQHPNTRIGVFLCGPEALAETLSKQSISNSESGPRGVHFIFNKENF
NADPH oxidase 5 (Homo sapiens), sequence (Q96PH1 whole entry, looked up): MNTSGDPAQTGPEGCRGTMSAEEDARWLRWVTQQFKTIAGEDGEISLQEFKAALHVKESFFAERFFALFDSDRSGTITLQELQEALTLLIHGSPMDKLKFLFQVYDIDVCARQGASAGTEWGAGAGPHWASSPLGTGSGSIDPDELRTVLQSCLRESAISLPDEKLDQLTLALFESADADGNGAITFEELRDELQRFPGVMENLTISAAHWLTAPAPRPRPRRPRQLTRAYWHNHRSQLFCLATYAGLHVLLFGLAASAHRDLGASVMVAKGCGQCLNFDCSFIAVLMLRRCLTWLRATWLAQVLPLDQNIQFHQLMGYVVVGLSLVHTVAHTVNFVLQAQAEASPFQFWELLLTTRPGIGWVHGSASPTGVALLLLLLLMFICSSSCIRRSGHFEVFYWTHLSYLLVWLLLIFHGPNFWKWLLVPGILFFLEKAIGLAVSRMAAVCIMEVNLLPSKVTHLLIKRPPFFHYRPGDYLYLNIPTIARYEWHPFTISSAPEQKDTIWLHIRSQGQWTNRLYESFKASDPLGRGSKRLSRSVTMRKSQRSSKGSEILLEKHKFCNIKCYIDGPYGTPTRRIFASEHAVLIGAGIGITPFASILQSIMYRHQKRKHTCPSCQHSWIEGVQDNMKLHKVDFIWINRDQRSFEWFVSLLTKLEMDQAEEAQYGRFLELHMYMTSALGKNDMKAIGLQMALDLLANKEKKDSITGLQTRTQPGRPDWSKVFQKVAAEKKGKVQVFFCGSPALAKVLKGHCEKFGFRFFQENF

Consider `C[C@@H]1CC[C@H]2C(=O)O[C@@H](Cc3ccccc3)CN2[C@H]1c1ccc(Br)cc1`, for which the z-score in assay [1] was -0.28 (inactive); in [3], 2.26 (inactive); in [4], 0.935 (inactive); in assay [5], 0.277 (inactive); in assay [6], 0.563 (inactive); in assay [7] it was -0.536. The z-score is -0.251 (inactive) in [8]; -0.286 (inactive) in assay [9]; -0.621 in assay [10]; 0.442 in assay [11]; 0.185 in assay [12]; 0.828 in [13]. For the same compound, the z-score was -0.591 in [14]; -0.323 in assay [15]; -0.225 in assay [16]; 0.276 (inactive) in [17]; 0.231 in assay [18]; 0.697 in assay [19]. Further, in assay [20], the z-score is 0.539 (inactive). Further, the composite z-score in assay [2] was -0.148.
For the compound `O=C1C=C[C@@H](O)[C@@H]2[C@@H]3C(=O)N(C[C@@H]4CCCO4)C(=O)[C@@H]3CC[C@@H]12`, the z-score in assay [1] was 0.0413 (inactive); in assay [3], 1.08 (inactive); in assay [4], 0.979 (inactive); in assay [5], -0.0029 (inactive); in assay [6] it was 0.281 (inactive); in assay [7], -0.382. Moreover, the z-score in [8] is 1.71 (inactive); in assay [9], -0.0876 (inactive); in [10], 0.283; in [11] it was -0.663; in [12] it was 0.316; in assay [13], 0.324. In addition, the z-score is -0.121 in assay [14]; 0.757 in assay [15]; 1.09 in assay [16]; 0.0236 (inactive) in assay [17]; -0.643 in [18]; 0.744 in [19]. Also, the z-score in assay [20] was -0.379 (inactive). This compound also had a composite z-score in assay [2] of 0.0313.
`Cc1ccc(S(=O)(=O)N[C@@H]2COC(=O)[C@@H](C)COC(=O)CC=C[C@H]2C)cc1`: the z-score in [1] is -0.891 (inactive); in [3], 0.124 (inactive); in assay [4], 0.279 (inactive); in [5] it was -0.305 (inactive); in [6], -0.113 (inactive); in assay [7], -0.0223. Further, the z-score was -1.19 (inactive) in assay [8]; -1.59 (inactive) in assay [9]; -0.728 in assay [10]; -0.168 in [11]; 0.996 in assay [12]; 0.617 in assay [13]. Further, the z-score in assay [14] is 0.0281; in assay [15] it was 0.587; in assay [16], 0.0622; in [17] it was -0.396 (inactive); in [18], 0.62; in [19], 0.743. In addition, the z-score in [20] is 0.0709 (inactive). The same compound showed a composite z-score in assay [2] of -0.103.
For the compound `CCCNC(=O)OC[C@H]1O[C@H](CCON=C(C)CCN2CCCc3nc(C)c(C)cc32)C=C[C@@H]1Oc1ccc(OC)cc1`, the z-score in [1] was 0.794 (inactive); in [3], 5.53 (inactive); in assay [4], 0.722 (inactive); in [5], 0.99 (inactive); in [6], 0.318 (inactive); in assay [7], -0.546. The z-score in assay [8] is -0.995 (inactive); in assay [9], 0.166 (inactive); in assay [10] it was -1.14; in assay [11], 0.476; in assay [12], 1.43; in [13], -0.243. The z-score in assay [14] is -0.878; in assay [15] it was -1.57; in [16] it was 2.15; in assay [17] it was -1.09 (inactive); in [18], 0.455; in [19], 0.023. Moreover, in assay [20], the z-score is 1.21 (inactive). In assay [2], this compound gave a composite z-score of -0.0061.
On to `CO[C@H]1COC(=O)CCC[C@@H](C)[C@H](OC)COC(=O)[C@@H](C)NC(=O)CC=C[C@@H]1C`, for which the z-score in assay [1] was 0.312 (inactive); in assay [3] it was -0.806 (inactive); in [4], -0.912 (inactive); in assay [5], 0.565 (inactive); in [6], -1.59 (inactive); in [7], 1.05. In addition, the z-score was -1.18 (inactive) in [8]; -2.55 (inactive) in assay [9]; -1.3 in [10]; -0.682 in assay [11]; 1.07 in assay [12]; -0.796 in assay [13]. In addition, the z-score in assay [14] was 0.0819; in assay [15], -1.04; in assay [16] it was 1.95; in assay [17], 1.34 (inactive); in [18], 0.246; in assay [19] it was -0.754. Also, the z-score in assay [20] is 1.02 (inactive). In assay [2], the composite z-score was -0.0969.
As for `CSCC[C@@H]1NC(=O)CC=C[C@@H](C)COC(=O)[C@@H](C)COC1=O`, the z-score in assay [1] is -0.136 (inactive); in [3], -0.434 (inactive); in [4] it was 0.28 (inactive); in [5], 0.742 (inactive); in assay [6] it was 0.0841 (inactive); in assay [7], -0.0649. In addition, the z-score in assay [8] is -1.13 (inactive); in assay [9], 0.279 (inactive); in assay [10] it was 0.238; in assay [11], 0.63; in assay [12] it was 0.115; in [13], 1.47. The z-score in [14] was 0.269; in assay [15] it was 0.341; in [16], 0.852; in assay [17], 0.0903 (inactive); in [18], -0.994; in [19] it was -0.122. Besides, in [20], the z-score was 0.377 (inactive). Further, the composite z-score in [2] was -0.283.
On to `C[C@H](ON=C1[C@H]2CCn3c(=O)n(-c4ccccc4)c(=O)n3[C@H]2[C@H](O)[C@@H]2O[C@H]12)c1cn([C@H](CO)Cc2ccccc2)nn1`, for which the z-score was 0.699 (inactive) in [1]; 0.463 (inactive) in assay [3]; -0.426 (inactive) in assay [4]; -0.089 (inactive) in [5]; -0.0498 (inactive) in assay [6]; -0.52 in assay [7]. Moreover, the z-score in assay [8] was -0.094 (inactive); in assay [9], 0.535 (inactive); in [10], 0.346; in [11], -0.142; in assay [12], -0.443; in [13], 0.115. Further, the z-score in [14] is -0.403; in assay [15], -0.533; in [16] it was -0.633; in assay [17] it was -1 (inactive); in assay [18], -0.243; in assay [19], 0.155. Moreover, the z-score in assay [20] is -0.16 (inactive). For the same compound, the composite z-score in assay [2] stood at 0.0502.
`CC(C)=CCCC(C)=CCON=C1C[C@@H](O)[C@@H](O)[C@@H]2[C@@H]3C(=O)N(C[C@@H]4CCCO4)C(=O)[C@@H]3CC[C@H]12`: the z-score was -0.249 (inactive) in assay [1]; 2.57 (inactive) in assay [3]; 0.847 (inactive) in assay [4]; 0.193 (inactive) in [5]; 0.55 (inactive) in assay [6]; 0.659 in assay [7]. Moreover, the z-score in [8] was 0.0784 (inactive); in [9] it was 0.256 (inactive); in [10], -2.11; in assay [11], -0.0285; in [12], -0.789; in assay [13], -0.758. In addition, the z-score in assay [14] is 0.253; in assay [15], -0.674; in [16], -0.915; in assay [17], -0.528 (inactive); in [18], 0.569; in [19] it was -0.789. In addition, the z-score in assay [20] is 0.691 (inactive). In assay [2], this compound returned a composite z-score of -0.0501.
As to `COc1cccc([C@H]2Oc3ccc(OC)cc3C(=NO[C@@H]3O[C@H](COC(C)=O)[C@@H](OC(C)=O)[C@H](OC(C)=O)[C@H]3OC(C)=O)[C@@H]2O)c1`, the z-score is -1.34 (inactive) in assay [1]; 0.158 (inactive) in assay [3]; -0.0728 (inactive) in assay [4]; -0.362 (inactive) in assay [5]; 0.146 (inactive) in assay [6]; -1.09 in assay [7]. Further, the z-score is 0.484 (inactive) in assay [8]; 0.905 (inactive) in [9]; 0.486 in assay [10]; 0.679 in [11]; -0.375 in assay [12]; -0.104 in assay [13]. Moreover, the z-score in [14] was -0.525; in assay [15], -0.476; in assay [16], -0.515; in assay [17] it was -3.37 (inactive); in assay [18], -0.0523; in assay [19] it was 0.0745. Besides, the z-score in assay [20] is -0.416 (inactive). This compound had a composite z-score in assay [2] of -0.191.

The values above are taken from PubChem BioAssay.
